Data: PubChem BioAssay

The compounds below were run on Inhibin beta A chain (activin A) (assay: INHBA (activin A) binders on microarrays, primary screen, biochemical, small-molecule microarray, 635 nm fluorescence scan (AID 1107;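 further: mouse activin A protein probed at 4.33 µg/mL on printed slides; score merges bound-protein fluorescence near 667 nm with spot signal-to-noise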)). Conditions: small-molecule microarray binding, higher = more signal.
`COc1ccc(O[C@H]2C=C[C@@H](c3ccccc3)O[C@@H]2CON=CC[C@@H]2C=C[C@H](OC(C)=O)[C@@H](COC(C)=O)O2)cc1` was tested, and the composite z-score was 0.606.
For `CO[C@H]1COC(=O)CC=C[C@@H](C)[C@H](NS(=O)(=O)c2ccc(C)cc2)COC(=O)CCC[C@@H]1C`, the composite z-score was 0.9.
`CON=CC[C@@H]1C=C[C@H](OC(C)=O)[C@@H](COC(C)=O)O1` showed a composite z-score of 1.68.
Work on `C=COC[C@@H]1CN2[C@@H](CC[C@@H](C)[C@@H]2c2ccc(Br)cc2)C(=O)O1` yielded a composite z-score of 1.47.
Compound `O=C1[C@H]2[C@H]3[C@H](O)[C@H](O)CC(=NOCc4ccccc4)[C@@H]3CC[C@H]2C(=O)N1Cc1ccc2c(c1)OCO2` has a composite z-score of 0.45.
Compound `COC(=O)NCC=Cc1nc(CCCO)co1` has a composite z-score of 0.163.
Work on `CO[C@H]1COC(=O)CC=C[C@H](C)[C@@H](OC)COC(=O)[C@@H](C)COC(=O)CC=C[C@@H]1C` yielded a composite z-score of 1.79.
In the case of `COC(=O)[C@@H]1CC[C@H](C)[C@@H](c2ccc(C)cc2)N1C(=O)c1ccc(C=NOC[C@@H](C)[C@H](OCc2ccccc2)C(C)C)cc1`, the composite z-score was -0.182.
Work on `COC(=O)CC=C[C@@H](C)[C@@H](C=NO[C@@H]1O[C@H](COC(C)=O)[C@@H](OC(C)=O)[C@H](OC(C)=O)[C@H]1OC(C)=O)NS(=O)(=O)c1ccc(C)cc1` yielded a composite z-score of -1.58.
Work on `CCOC(=O)[C@H](CC(C)C)NC(=O)CCC1CC(OC(=O)NCc2cccc3ccccc23)CC2(CCCC(COC(=O)NCCOc3ccccc3)O2)O1` (stereo partly specified) yielded a composite z-score of 0.184.
Work on `COc1cccc([C@H]2Oc3ccc(OC)cc3C(=NO[C@@H](C)c3cn([C@H](CO)Cc4ccccc4)nn3)[C@@H]2O)c1` yielded a composite z-score of 0.176.
Compound `COC(=O)CC=C[C@@H](C)[C@@H](C=NOC[C@H]1O[C@H](c2ccccc2)C=C[C@@H]1Oc1ccc(OC)cc1)NS(=O)(=O)c1ccc(C)cc1` has a composite z-score of 0.797.
For `C=CC1=C[C@H](O)[C@@H]2O[C@@H]2C12OCCCO2`, the composite z-score was 0.551.
For `COC(=O)CC=C[C@@H](C)[C@H](OCc1cccc(-c2ccccc2)c1)C1CCCCC1`, the composite z-score was 1.97.
`CC(C)CON=C1C[C@@H](O)[C@@H](O)[C@@H]2[C@@H]3C(=O)N(Cc4ccc5c(c4)OCO5)C(=O)[C@@H]3CC[C@H]12` gave a composite z-score of -0.374.
With `COc1ccc(O[C@H]2C=C[C@@H](c3ccccc3)O[C@@H]2CON=C(C)C)cc1` the composite z-score was 1.42.
`COC(=O)CC=C[C@@H](C)[C@@H](C=NOC(C)CN1CCCc2nc(C)c(C)cc21)OC` (stereo partly specified) gave a composite z-score of -0.0511.
`CC(C)(C)N1C(=O)[C@H]2[C@H]3[C@H](O)[C@H](O)CC(=NO[C@@H]4O[C@H](CO)[C@@H](O)[C@H](O)[C@H]4O)[C@H]3CC[C@H]2C1=O` gave a composite z-score of 1.35.
`C#CCCCON=C1C[C@@H](O)[C@@H](O)[C@@H]2[C@@H]3C(=O)N(C(C)(C)C)C(=O)[C@@H]3CC[C@H]12` was tested, and the composite z-score was 0.615.
For `CCOC(=O)NN=C1C[C@@H](O)[C@@H](O)[C@@H]2[C@@H]3C(=O)N([C@@H](C)c4ccccc4)C(=O)[C@@H]3CC[C@H]12`, the composite z-score was 0.121.
Work on `COC(=O)[C@@H]1CC[C@H](C)[C@@H](c2ccc(C)cc2)N1C(=O)c1ccc(C=NO[C@H](C)c2cn([C@H](CO)Cc3ccccc3)nn2)cc1` yielded a composite z-score of 0.135.
Compound `CCOC(=O)CCN1C(=O)[C@H]2[C@H]3[C@H](O)[C@H](O)CC(=NNC(=O)OCc4ccccc4)[C@@H]3CC[C@H]2C1=O` has a composite z-score of -0.196.
`CC(C)=CCCC(C)=CCON=C1C[C@@H](O)[C@@H](O)[C@@H]2[C@@H]3C(=O)N(c4ccc(F)cc4F)C(=O)[C@@H]3CC[C@@H]12` gave a composite z-score of 1.04.
`CCc1cc2c(nc1CC)CCN(CCC(C)=NO[C@H](C)c1cn([C@H](CO)Cc3ccccc3)nn1)C2` showed a composite z-score of 1.3.
With `COC(=O)[C@H](C)NC(=O)CCC1CC(OC(=O)NCCc2ccc(F)cc2)CC2(CCCC(COC(=O)NCCC(C)C)O2)O1` (stereo partly specified) the composite z-score was 0.299.
`CCN1C(=O)[C@@H]2[C@H]3C(=CC[C@@H]2C1=O)C1(OCCCO1)[C@H]1O[C@H]1[C@H]3O` was tested, and the composite z-score was -0.0212.
For `CCCNC(=O)OC[C@H]1O[C@H](CCON=C(C)CCN2CCc3nc(CC)c(CC)cc3C2)C=C[C@@H]1Oc1ccc(OC)cc1`, the composite z-score was 0.886.
Work on `COc1cccc([C@H]2Oc3ccc(OC)cc3C(=NO[C@H](C)c3cn([C@H](CO)Cc4ccccc4)nn3)[C@@H]2O)c1` yielded a composite z-score of 0.548.
`Cc1ccc(S(=O)(=O)n2c3ccccc3c3nnc(C(=O)c4ccccc4)nc32)cc1` was tested, and the composite z-score was 0.546.
`CCOC(=O)[C@H](Cc1ccccc1)NC(=O)CCC1CC(OC(=O)NCc2ccc3c(c2)OCO3)CC2(CCCC(COC(=O)NCCc3ccccc3OC)O2)O1` (stereo partly specified) showed a composite z-score of 0.0493.
For `Cn1c(=O)n2n(c1=O)[C@H]1[C@H](O)[C@@H]3O[C@@H]3C(=O)[C@H]1CC2`, the composite z-score was 0.0134.
`C[C@@H]1CC[C@H]2C(=O)O[C@@H](Cc3ccccc3)CN2[C@H]1c1ccc(Br)cc1` showed a composite z-score of 0.619.
`CCOC(=O)[C@H](CC(C)C)NC(=O)CCC1CC(OC(=O)NCCc2ccc(F)cc2)CC2(CCCC(COC(=O)NCCc3ccc(Cl)cc3)O2)O1` (stereo partly specified) was tested, and the composite z-score was -1.71.
With `CO[C@H]1COC(=O)[C@H](C)NC(=O)CC=C[C@@H](C)[C@H](OC)COC(=O)[C@@H](OCc2ccccc2)C=C[C@@H]1C` the composite z-score was 1.34.
For `C#CCCCON=C1C[C@@H](O)[C@@H](O)[C@@H]2[C@@H]3C(=O)N(c4ccc(F)cc4F)C(=O)[C@@H]3CC[C@H]12`, the composite z-score was -0.185.
`O=C1C[C@@H](O)[C@@H](O)[C@@H]2[C@@H]3C(=O)N(Cc4ccc5c(c4)OCO5)C(=O)[C@@H]3CC[C@H]12` gave a composite z-score of 0.128.
